# Assay outcomes from PubChem BioAssay.
# In the library only some 19% were active in any assay of this set; here they are far more common.
# TDP1 cell noCPT: qHTS for Inhibitors of human tyrosyl-DNA phosphodiesterase 1 (TDP1): qHTS in cells in absence of CPT | DT40 Tdp1-/- hTDP1 cells, no CPT, ATP luminescence, 48 h | Potency, µM (highest dose often 46.2 µM), inactives show top-dose activity change, negative = growth inhibition, usual class: inhibitors | AID 686978, 2013 | 420,000 tested, 15% active; also: potency is read from the fitted curve at half-maximal effect; nearly all actives have a fitted effect of over 55% in size
#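 No-CPT arm: Tdp1-/-;hTDP1 DT40 cells (400/well) plus compounds, incubated ≥48 hr at 37 °C. Readout CellTiter-Glo luminescence.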
# HT1080 IDH1KD tx: kills HT-1080 cells with IDH1 knockdown | HT-1080 IDH1 knockdown viability, ATP luminescence, 48 h | Potency, µM (top dose mostly 46.1 µM), without a hit: at the top dose activity, negative = toxicity, usual class: cytotoxic | 360,000 tested, 2% active | AID 686971;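 also: potency is read from the fitted curve at half-maximal effect; 0% = DMSO wells and -100% = cell-free medium wells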
#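 Cytotoxicity counter-line: IDH1KD HT-1080, 48 h, CellTiter-Glo. Curves classed by r2, magnitude and activity.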
# IL-1B inflam inh: inhibitors of inflammasome signaling (IL-1 beta secretion); THP-1 LPS/ATP IL-1B secretion, AlphaLISA, 16 h; stronger effect = lower value; 360,000 tested, 4.7% active; activity change, % at 57.5 µM; in the data active = activity change below about -50%; inconclusive = mostly about -30% to -49%
#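 Secreted IL-1B measured by AlphaLISA bead assay after 16 h compound exposure of THP-1 cells; compounds (final up to 57.5 uM) added 1 h before LPS (250 ng/mL) and ATP (1.25 mM) stimulation; lower signal means less secretion.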
# HT1080NT lethal: kills 2HG-producing HT-1080-NT fibrosarcoma cells; Potency, µM (top dose mostly 46.1 µM), inactives show at the top dose activity, negative = less viability, most hits filed as cytotoxic; HT-1080-NT fibrosarcoma viability, CellTiter-Glo ATP luminescence, 48 h; AID 686970; 360,000 tested, 1.6% active;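 also: NT is the 2HG producing partner of a matched IDH1 knockdown line; potency is read from the fitted curve at half-maximal effect; 0% = DMSO-treated cells and -100% = media-only wells without cells; nearly all actives have a fitted effect of over 55% in size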
#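 HT-1080-NT; 750 cells/well; 5% FBS RPMI; 48 h compound, 37 degrees C; CellTiter-Glo luminescence; curve fitting and curve-class assignment.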
# TDP1 cell CPT: DT40-hTDP1 cell growth loss with CPT | Potency, µM (highest dose often 46.2 µM), for inactives: at the highest dose activity change, negative = growth inhibition, hits mostly inhibitors | chicken DT40 Tdp1-/-;hTDP1 cells + 20 nM CPT, ATP luminescence, 48 h | 420,000 tested, 12% active | AID 686979; also: potency is read from the fitted curve at half-maximal effect; nearly all actives have a fitted effect of over 55% in size
#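 Chicken DT40 Tdp1-/- cells stably complemented with human TDP1 were seeded at 400 cells/well in medium containing 20 nM camptothecin, exposed to pin-transferred compounds, and grown at 37 °C for at least 48 hr. Viability was read as ATP luminescence.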
# An asterisk follows results filed as active; ? = inconclusive; . = no result given; [ ] = dose if it differs, or a comment. Unless noted, calls follow the shape of the dose curve; as a rule, active = well fitted curve in the direction sought with a large enough effect; inconclusive = small, poorly fitted or top-dose-only effect, or another doubt; inactive = no such curve, though single readings can be large; an effect the other way counts as inactive or inconclusive. Unless noted, % is scaled to controls: 0 for no effect and ±100 for the full control effect.
SMILES,TDP1 cell noCPT,HT1080 IDH1KD tx,IL-1B inflam inh,HT1080NT lethal,TDP1 cell CPT
O=C(c1ccccc1)C1CN(c2ccccc2)CC1c1ccc(Cl)cc1 (configuration not stated),16µM*,2%,12,-1%,?
CC(C)OCCCNC(=O)C(Cc1ccccc1)NS(=O)(=O)c1ccc2c(c1)CCC(=O)N2 (configuration not stated),17%,22%,0,6%,-15%
O=C(NCc1ccco1)C1CC(c2c(Cl)cccc2Cl)=NO1 (configuration not stated),16µM*,-17%,10,3%,?
C#CCOCCOCCOCCNc1nc(N2CCN(C(=O)CCCCCCCCCCNC(=O)[C@H](CCCCN)n3cc(C[C@@H](C)CC)nn3)CC2)nc(N2CCN(C(=O)CCCCCCCCCCNC(=O)[C@H](CCCCN)n3cc(C[C@@H](C)CC)nn3)CC2)n1,9.2µM*,?,-66*,?,8.2µM*
Cc1cc(Cl)ccc1NS(=O)(=O)c1ccc2c(c1)CC(C)N2C(=O)C1CCC1 (configuration not stated),16µM*,.,.,.,18µM*
COC(=O)c1ccccc1-n1cccc1C(=O)NP(=O)(N1CCOCC1)N1CCOCC1,-1%,12%,3,20%,14%
CCCOc1c(Br)cc(C(=O)OCc2cc(=O)n3ccsc3n2)cc1OC,10µM*,-3%,8,0%,5.8µM*
CC(=O)NCCNc1ccnc(-c2ccccc2C(F)(F)F)n1,19%,.,.,.,-4%
COC(=O)[C@]12CCCCC=C1N(CCc1ccc(OC)c(OC)c1)C(=O)[C@H](CC(=O)NCCCN1CCCC1=O)C2,-16%,18%,0,25%,10%
O=C(N/N=C/c1ccccn1)c1ccc(Br)cc1,15µM*,?,-105*,-21%,21µM*
Cc1cc(C)c2c(CC(=O)Nc3ccc(S(=O)(=O)N4CCCC(C)C4)cc3)coc2c1 (configuration not stated),23µM*,.,.,.,?
CC(NC(=O)Cn1cccc1C(=O)c1ccccc1)c1ccccc1 (configuration not stated),?,-1%,-10,3%,13µM*
Cn1c(=O)c2cc(NC(=O)NCc3ccccc3)ccc2n1Cc1ccc(Cl)cc1,?,-21%,42,-11%,?
CC(=O)c1cn(CC(=O)Nc2cccc(C)c2C)c2ccccc12,26µM*,?,30,0%,?
OCc1nn2c(c1Br)NC(c1ccccc1)CC2C(F)(F)F (configuration not stated),?,4%,0,1%,?
CC(C)(C)C(=O)/C=C1\NC(=O)CS1,-3%,17%,4,8%,19%
CSc1cccc(NC(=O)c2ccc(CN3CCc4ccccc4C3)cc2)c1,-49%,?,-88*,-27%,?
O=C(Cn1nc(-c2ccccc2)ccc1=O)Nc1ccc(N2CCN(C(=O)c3cccs3)CC2)cc1,?,-11%,-57*,-7%,?
COc1ccc(C(=O)Nc2ccc(C(=O)OCC(=O)c3ccccc3)cc2)cc1,-20%,-15%,6,4%,-20%
COc1ccc(C(C)(O)c2nc(-c3ccccc3OC)cs2)cc1 (configuration not stated),13µM*,16µM*,20,?,9.2µM*
C=CCN(c1ccccc1)S(=O)(=O)c1cccc(C(=O)Nc2nc3ccccc3[nH]2)c1,13µM*,-21%,-20,-20%,21µM*
Cc1ccc(-c2nn(-c3ccccc3)cc2C(=O)Nc2ccc(C(=O)O)cc2)cc1,?,-3%,-10,-12%,-22%
COc1ccc(Cc2noc(CN3CCN(c4ccc(Cl)cn4)CC3)n2)cc1OC,18µM*,-28%,?,-29%,?
CC(=O)c1ccc(NC(=O)c2ccc3nc(-c4ccco4)c(-c4ccco4)nc3c2)cc1,?,-16%,-6,-19%,?
COc1ccc(CCNC(=O)c2cc3c(=O)n4ccccc4nc3n(CCCN3CCOCC3)c2=N)cc1,?,-8%,-28,-14%,?
SMILES,TDP1 cell noCPT,HT1080 IDH1KD tx,IL-1B inflam inh,HT1080NT lethal,TDP1 cell CPT
COc1cccc(-c2cc3nc4c(c(N5CCC6(CC5)OCCO6)n3n2)CCC4)c1,26µM*,12%,-2,6%,18µM*
O=C(N/N=C/c1ccc(-c2cccc([N+](=O)[O-])c2)o1)c1ccccc1O,?,-19%,-2,-6%,?
COC(=O)[C@]1(C)N[C@H](CN(C)C(=O)Nc2ccc(OC)cc2)[C@@H]2C(=O)N(Cc3ccccc3)C(=O)[C@@H]21,-4%,3%,-4,8%,6%
O=C(Nc1ccc(F)c(Cl)c1)c1cc(C2CCCCN2C(=O)c2cccs2)on1 (configuration not stated),7.3µM*,-9%,-15,-21%,16µM*
COc1cc(C)c(C(=O)Oc2cc(C)c(C(=O)O)c(O)c2C)c(O)c1C,?,4%,26,-1%,?
COc1ccc(C(=O)COc2ccc(F)cc2)c(O)c1,-19%,23%,?,4%,-14%
c1ccc(Nc2cc(-c3ccoc3)ncn2)cc1,-5%,.,.,.,-22%
Cc1c(F)cccc1NS(=O)(=O)c1ccc2c(c1)c(=O)n(C)c(=O)n2C,15µM*,?,-16,?,?
CCN(CC)Cc1c(O)ccc2c([N+](=O)[O-])c(C)n(-c3ccc(OC)cc3)c12,16µM*,?,-75*,?,7.3µM*
COc1cc2ccccc2cc1C(=O)Nc1cccnc1,?,-4%,0,-1%,-11%
COc1ccc(/C=C/C(=O)c2ccc(O)cc2)cc1CN1CCOCC1,29µM*,?,-133*,-36%,?
O=C(c1ccco1)N1CCC2(CCN(Cc3nccs3)CC2)CC1,-13%,.,.,.,1%
CCc1nc(N2CCN(C(C)=O)CC2)c2c3c(sc2n1)CC(C(C)(C)C)CC3 (configuration not stated),12µM*,0%,4,-2%,?
O=C(Nc1cccc(Br)c1)c1ccc(CN2CCc3ccccc3C2)cc1,16µM*,?,0,16µM*,?
Fc1ccc(CNc2ncnc3onc(-c4ccc(F)cc4)c23)cc1,23µM*,.,.,.,18µM*
CC(=O)Nc1cccc(NC(=O)CS(=O)(=O)c2cn(CC(=O)N(C(C)C)C(C)C)c3ccccc23)c1,14%,10%,0,-4%,12%
COC(=O)c1cc(S(=O)(=O)Nc2cccc(-c3cnco3)c2)oc1C,13%,0%,0,0%,-8%
CCOC(=O)c1c(-c2ccccc2)csc1NC(=O)c1cc(=O)c2ccc(C)cc2o1,-19%,.,.,.,-17%
COCC(=O)Nc1cccc(C(F)(F)F)c1,-17%,-3%,28,-1%,0%
